Compound activity from PubChem BioAssay.
In the library only some 8% were active in any assay of this set; here they are far more common.
HCV inhibitor: HCV inhibition. Huh7.5.1 HCVcc-Cre infection, luciferase reporter, 44 h. Potency, µM (titrated, usually from 41.8 µM), for the others: at the top dose activity change, negative = inhibition, usual class: inhibitors. actives 3.4% (n = 340,000); active = well fitted inhibition curve with a large enough effect; inconclusive = small, poorly fitted or top-dose-only effect, or another doubt; inactive = no such curve, though single readings can be large or run the other way; also: potency is read from the fitted curve at half-maximal effect; % is scaled to controls: 0 for no effect and ±100 for the full control effect
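Cells seeded at 1,000/well and cultured 4 h, then compounds added followed by HCVcc-Cre virus (~0.5 moi). After 44 h further culture, luciferase substrate was added, plates held 15 min at room temperature, and luminescence read for 15 sec.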
FMDV inh: antivirals against foot and mouth disease virus. FMDV antiviral cell-based qHTS. Potency, µM (doses to about 57.9 µM), for the others: at the highest dose activity change, negative = inhibition, most hits filed as inhibitors. actives 1.2% (n = 410,000). AID 1159524; calls by dose curve; tested in HEK293T cells; also: read-out not given here; potency is read from the fitted curve at half-maximal effect; % is scaled to controls: 0 for no effect and ±100 for the full control effect; nearly all actives have a fitted effect of over 45% in size
HCMV antiviral: human cytomegalovirus inhibition | HFF cells, HCMV-luciferase reporter, 72 h; active compounds read low | activity change, negative = inhibition, % at 57.5 µM | actives 4.5% (n = 410,000) | AID 1259415; in the data active = activity change below about -60%; inconclusive = no clear call, values can overlap the other calls; inactive = above about -39%; also: % is scaled to controls: 0 for no effect and ±100 for the full control effect
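Screen run at 2 compound doses on HFFs infected with reporter HCMV, MOI 1 PFU/cell. Luciferase activity from cell lysates at 72 h post infection gave inhibition relative to buffer-only and Salinomycin wells.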
SARS PLP yeast: SARS-CoV PLP inhibition in yeast; S. cerevisiae expressing SARS-CoV PLpro, growth rescue; Potency, µM (highest dose often 32.9 µM), without a hit: at the top dose activity, positive = growth rescue, actives largely listed as activators; actives 0.19% (n = 330,000); calls by dose curve; also: potency is read from the fitted curve at half-maximal effect; 0% is about no effect; nearly all actives have a fitted effect of over 55% in size
MARV entry inh: blocks Marburg virus binding to or entry into cells | Marburg virus pseudotyped entry inhibition, cell reporter | Potency, µM (top dose mostly 37.8 µM), for the others: at the top dose activity change, negative = inhibition, actives largely listed as inhibitors | actives 1.8% (n = 300,000); calls by dose curve; tested in HEK293 cells; also: potency is read from the fitted curve at half-maximal effect; % is scaled to controls: 0 for no effect and ±100 for the full control effect
LASV entry inh: Lassa virus entry inhibition; Lassa virus pseudotype entry inhibition, cell reporter; Potency, µM (series often up to 37.9 µM), inactives show top-dose activity change, negative = inhibition, usual class: inhibitors; actives 1.2% (n = 300,000); AID 540256; calls by dose curve; tested in HEK293 cells; also: potency is read from the fitted curve at half-maximal effect; % is scaled to controls: 0 for no effect and ±100 for the full control effect; nearly all actives have a fitted effect of over 50% in size
* marks the source's active call; other numbers are inactive results; ? = inconclusive; . = not tested or not shown; ! = a repeat was not active; [ ] = dose if it differs, or a comment.

SMILES	HCV inhibitor	FMDV inh	HCMV antiviral	SARS PLP yeast	MARV entry inh	LASV entry inh
Cc1ccnc(NC(c2cccnc2)c2ccc3cccnc3c2O)c1 (stereo not given)	3.98µM*	-12.6%	-25.4	-2.6%	8.91µM*	?
Cc1cccc(OCC(=O)Nc2ccccc2C(=O)OCc2cc(=O)n3nc(C)sc3n2)c1	.	-1.4%	-26.3	.	.	14.3%[46.1 µM]
Cc1ccc(CSc2nnc(SCC(=O)N/N=C/C=C/c3ccco3)s2)cc1	-1.9%	10.9%	-61.2*	12.2%	?	?
CS(=O)(=O)Nc1cccc(NC(=O)c2cccc3c(-c4cccc(C(N)=O)c4)coc23)c1	.	-21.0%	51.8	.	.	.
CC/C(=N\Nc1ccccc1)c1c(O)n(C)c(=O)n(C)c1=O	-8.5%	?	2.2	-15.5%	0.1%	-1.4%
CC(C)c1ccc(C(=O)Nc2ccc(-c3nc4ccccc4s3)c(Cl)c2)cc1	.	-21.8%	-6.9	.	-4.6%[46.1 µM]	18.8%[46.1 µM]
CCN1CCN(Cc2nc3cc(NC(=O)c4ccccc4[N+](=O)[O-])ccc3n2CC)CC1	.	1.1%	-28.9	.	-14.2%[46.1 µM]	-0.1%[46.1 µM]
CC1CCN(C(=O)c2ncn3c2C(=O)N[C@H](C)C3)CC1	.	.	-1.8	.	.	.
Cc1oc(-c2cccc(Cl)c2)nc1CN1CCC(C(=O)NC(C)C)CC1	.	3.1%	9.3	.	24.5%[46.1 µM]	?
Cc1ccc(NC(=O)C2CCN(S(=O)(=O)c3ccc4c(c3)NC(=O)C(C)S4)CC2)cc1C (stereo not given)	?	?	-61.6*	-1.0%	?	?
O=C(NNC(=S)NCc1ccccc1)c1ccc2c(c1)OCO2	16.4%	-2.1%	-65.1*	-17.6%	5.8%	15.2%
COc1ccccc1N1CCN(C(=O)CSc2ccccc2)CC1	5.7%	-6.6%	114.3	10.9%	-5.0%	-2.7%
COc1ccc(/C=C2\CCCC3C2=NN(C(=O)CSc2ncn[nH]2)C3c2ccc(OC)cc2)cc1 (stereo not given)	12.6µM*	-29.9%	-22.7	-2.5%	?	?
C[C@H](OC(=O)c1[nH]cnc1C(=O)N1CCN(C(=O)OC(C)(C)C)CC1)c1ccccc1	?	?	14.3	-3.9%	.	.
COc1cccc(C2CC3(CC(C)(C)NC(=S)N3)Oc3cc(O)ccc32)c1 (stereo not given)	?	-26.1%	-36.7	18.0%	-21.3%	?
CCc1ccc(/C=N/NC(=O)c2cc(-c3ccncc3)nc3ccccc23)s1	?	-15.8%	-66.1*	17.2%	?	?
Cc1ccc(/C=C/C(=O)NCc2cccs2)cc1	-13.6%	44.4%	48.4	-33.7%	-2.2%	2µM*
CCOC(=O)Cc1csc(NC(=O)Nc2ccc(Cl)cc2)n1	11.2µM*	?	2.8	-0.3%	?	?
COC(=O)C(=Cc1ccccc1[N+](=O)[O-])C(=O)OC	?	15.8µM*	-95.9*	-3.6%	.	.
CC(N)=NCCCC(N)C(=O)O (stereo not given)	.	.	.	.	2.1%	.
CCn1c(=O)sc2cc(NS(=O)(=O)c3ccc(F)c(C)c3)ccc21	.	-7.8%	3.2	.	?	-17.0%[46.1 µM]
CCOC(=O)[C@]12Cc3c(cc(OC)c(OC)c3OC)[C@H]1N(CCC(=O)OC)C(=O)c1cc(OC)ccc12	.	28.2µM*	-105.2*	.	.	.
CCOC(=O)C1CCCN(C(=O)c2ccc(S(=O)(=O)NCc3ccco3)cc2)C1 (stereo not given)	6.4%	-22.3%	-15.8	-13.3%	-28.7%	1.4%
COc1ccc(NC2=NC(=S)N(c3ccccc3C)C23CCCCC3)cc1	1.7%	-15.3%	-18.0	27.6%	-3.0%	0.0%
CCOc1ccccc1N=Nc1c(C)[nH]n(C(N)=S)c1=O	10µM*	-22.3%	-85.2*	1.1%	13.9%[46.1 µM]	11.5%[46.1 µM]
SMILES	HCV inhibitor	FMDV inh	HCMV antiviral	SARS PLP yeast	MARV entry inh	LASV entry inh
CCC(C)OC(=O)/C(C#N)=C\c1ccc(-c2cccc(C(F)(F)F)c2)o1 (stereo not given)	.	-10.0%	10.3	.	.	-26.2%[46.1 µM]
CCCNC(=O)/C=C/c1ccc(C(C)C)cc1	-8.8%	48.1%	22.0	-21.8%	?	18.4µM*
CC12CCC(=O)C=C1CCC1C2CCC2(C)C(c3csc(N)n3)CCC12 (stereo not given)	10µM*	12.6µM*	-93.0*	.	?	12.6µM*
COc1ccc(Br)cc1CN(C)CC(=O)NCCc1ccccc1	?	-19.5%	-36.8	-12.4%	-25.3%[46.1 µM]	3.3%
C/C=C(/C)C(=O)OC1C(OC(C)=O)[C@@]2(CO)C(O)C[C@@]3(C)C(=CCC4[C@@]5(C)CCC(OC6OC(C(=O)O)[C@@H](O[C@@H]7OC(CO)C(O)C(O)C7O)C(O)[C@H]6O[C@@H]6OC(CO)C(O)C(O)C6O)[C@](C)(CO)C5CC[C@@]43C)C2CC1(C)C (stereo not given in full)	.	-9.0%	.	.	.	.
c1ccc(Cn2ccc(-c3cnc(-c4ccccc4)s3)n2)cc1	?	-17.0%	57.6	-3.1%	?	11.2µM*
COc1c(C)cc(S(=O)(=O)Nc2cccc(-c3ccc(N4CCOCC4)nn3)c2)c(C)c1C	.	26.3%	71.5	.	.	1.0%[46.1 µM]
CC(C)(C)c1ccc(OCCn2cc(C(=O)c3ccco3)c3ccccc32)cc1	.	?	-3.1	.	?	-7.9%[46.1 µM]
COc1ccc(-c2cccc([C@H]3[C@@H]4C=CC[C@@H](C)[C@@H]4C(=O)N3Cc3ccccc3)c2)cc1	?	?	-21.6	5.9%	.	.
COc1ccc(-c2nc3ccccc3s2)cc1NC(=O)COc1cccc(C)c1	.	20.3%	83.7	.	19.7%[46.1 µM]	-14.5%[46.1 µM]
Clc1cccc(OCCN2CCN(CCOc3cccc(Cl)c3)CC2)c1	?	?	-96.1*	-30.4%	?	?
CCCCC(CC)C(=O)Nc1ncc([N+](=O)[O-])s1 (stereo not given)	?	?	-74.5*	0.2%	?	?
COc1ccc(/C=C2\CCCC3C2=NN(C(=O)COC(=O)CNC(=O)c2ccccc2)C3c2ccc(OC)cc2)cc1 (stereo not given)	0.0%	-10.8%	34.2	-1.9%	?	?
Cc1ccc(CNC(=O)CSc2nc3ccsc3c(=O)n2-c2ccc(Br)cc2)cc1	.	?	4.5	.	.	0.7%[46.1 µM]
Nc1cc(OC(=O)c2ccc(F)cc2)nn1S(=O)(=O)c1ccc(F)cc1	-7.0%	-5.8%	-20.7	-0.5%	-7.1%[46.1 µM]	2µM*
CCn1c2ccccc2c2cc(NC(=O)C(=O)N3CCOCC3)ccc21	11.2µM*	53.0%	48.4	3.4%	?	6.3%
Cc1cccc(C(=O)Nc2ccc3nc(SCC(=O)N4CCCC4)sc3c2)c1	.	?	-28.4	.	16.3%[46.1 µM]	-10.0%[46.1 µM]
Cc1cc(C(=O)CSc2ccc(F)cc2)cc(C)c1OC(=S)N(C)C	?	0.794µM*	-92.2*	-10.3%	?	?
COc1ccc(CCN2C(=O)CN(C3CCC(C)CC3)C(=O)C2c2ccc(OC(C)C)c(OC)c2)cc1OC (stereo not given)	.	-7.7%	0.0	.	.	-7.5%[46.1 µM]
